In PubChem BioAssay AID1159506 (National Center for Advancing Translational Sciences (NCATS), 2015):
Whole data set: some 59,000 sequences, median the read-out near -0.00055, cut for the lowest 2% near -2. This is one part of a sample in which the lowest values are shown more often than they occur.

Test: Identification of proteins required for the processing of the EWS-FLI1 nascent transcript;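 note: robust z of luciferase light less the median z of siRNAs with the same seed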
Conditions: TC32 Ewing sarcoma NR0B1-luc vs CMV-luc (EWS-FLI1 target promoter against control promoter), 48 h; screened at 20 nM (by protocol)
Outline: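 Readout: OneGlo luminescence, 48 h post-transfection, TC32-NR0B1-luc vs TC32-CMV-luc in parallel. siRNA 20 nM final, RNAiMax lipid, 600 cells/well; z-score-MAD transformed, then seed-adjusted.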

Sequence | seed-corrected z-score
UCCAGUUGUUCAAUCAUGG against CNTROB | -2.47
UGUGCAUGCACAGAGAAGC against NFE4 | -1.58
UUCGAUGAACUUCUUUUGC against BROX | 1.04
UACGUUAGUUUUGACACGC against RALY | -0.653
AAACCUAUUCCUUCCAUUU against ARL6IP5 | 0.0394
UAGUUGGUGAGGAUCACGG against REN | -0.578
AAAUCGAUAAUCACUUAGG against ZNHIT6 | 0.142
AAUGUUUCAAGAAGCUGCU against MED9 | -1.82
UUUAUGGAUCUAAUUGUCG against CBWD1 | 0.289
UACAGGUAGACCUCGUGGG against UPK3A | 0.24
UUUCUGCUUGUAUCUGCCC against C1QC | -2
UGGUCAUUUGGUAUGAGGC against CAPRIN2 | 0.0796
UGUUGUCGCAGUGAGGAGC against KIAA0141 | -2
UCUUUAUCAAAUCUGAGUG against FANCC | 0.127
UAAAGAGUGGUGUUGGUGG against RSPH3 | -0.756
UAGUCGUCAAGCACUUGGU against SFTPB | -0.3
AUUGUGAUGAACCUCGUCC against ARHGAP40 | -0.617
ACUGUAUAGAUUGUGAACC against KDM3B | 1.03
UCCAGAUUCAAAAUGUCUU against NKX2-3 | 0.184
AUAGUUCCCUCGAUGAGGC against CCS | 0.322
ACUGCUUACACUCACAUGG against ZNF490 | -4.22

Sequence | seed-corrected z-score
UGGUUUAUCAGUUUCAAUG against ARCN1 | -4.37
AUAGUUGACAUUCCGAACC against CDK5RAP3 | 0.941
UCAUGAUCUAUGUAGCCCG against ODF3L1 | -2.53
UCUUCAUUAGCUUCUUCAC against PLCXD2 | 0.44
UUCUUAGACACGUAGUACC against KAT2B | 0.834
UAUGGAGCAGGUAAUAGAG against ZNF311 | 0.514
UUCUGUACGCAGGUGAUUG against COL1A1 | 0.0612
UAACAGCGAAUUCCAAGGC against ZBTB12 | -2.07
UGAGAUUUCUAUGUAACAC against SS18L2 | 0.356
UCCUCUUCGAAUGUUGUCG against TSPAN15 | -0.886
UUGGUAUCAAGGUCUACAC against DENND4B | -0.319
UAUGGAAUAAGUUGCUCGA against MED30 | -0.0259
AUGACAAUCACAUUCCUCU against AKR1B10 | 0.0562
AGACCAUCCCACGAAAUGC against PEBP1 | -1.22
UAAUUGUGACACUUGUUCC against TSLP | -1.67
UCUUCUUCCAGUAUAAGGC against KITLG | 0.53
UAGUUGUCAGUGAAGACUG against VIP | -2.09
UUUGUUGGUAGCGAUGCAC against MYPN | -2.09
AACUGGUUCAUCAGUGUCC against WDR89 | -2
ACCUCCAAAAUUUCACUGC against ZSCAN10 | 0.616
UACAAAAACGAUGGCAUCC against CCL17 | -0.409

Sequence | seed-corrected z-score
UGUCAAAUGAAAUUCCUUC against DHX38 | -0.779
UUAAAUACAGCUCCUGUUA against AQP11 | 0.0289
UGAAAUACGGAUGACAUUC against AKR1C3 | -1.21
UGACAUGUCCUCAACAUCA against TMEM91 | -1.41
UACGAGGAUGUUGUAUUCC against N4BP1 | -0.092
UAAGCACACAUUUACUUGG against HIST1H2BG | 0.782
AAAGCGAAGAGGUCUAGGC against PASK | 0.632
UUACGGUACUUGGUCUCGC against NRAP | -1.11
UCUCUGAAGAGUACAGGAG against PTOV1 | 0.398
UAGCCUAUGGUACAAGUUC against ERVFRD-1 | 0.353
UUCCGAAUGGAAACUCUGG against BCL7C | 0.615
AUACCUGCAGUGAACAUUU against ECH1 | -3.28
UAUGCUUUCUUGACAGCCC against KCNAB1 | -4.96
AUAGGUUCCUGUCUGUUGG against PYCRL | 0.415
UUUAGUUCUUCCCUUAUGG against PDGFC | -0.075
UCACCUACUUCGAUCUUCC against MECOM | -0.295
AUCUUGGACAGAUAUAAUC against RNF126 | -2.4
AUCUGAUCCAUAUUCUCCC against DIEXF | 0.628
UGUCCAAUUAGGGACCAGC against SLF2 | -0.225
AUCUGCAUAAUCCUUGUUG against COG2 | -2.77
AAGUUUAGCAAAGACCUGC against VPS39 | -2.66

Sequence | seed-corrected z-score
UCUCGUAGAACAUUGCUGG against VPS53 | -0.933
UCACUUACAAAGCUCAGAG against LUZP1 | -1.94
UCAGCAACAACGGAUAUCG against PLEKHG7 | -0.178
UUCGAUGAAGAAACUCUGC against DOCK11 | 0.27
AUAUGGUCCUUCUUAUUGC against HSD52 | 0.199
UUCAUAACGAGUUGGAGCC against RPL30 | -2.42
UGUGGAUGCGGCGAUGUUC against ZNF574 | 0.836
UGAGCAUUUAUUGUGAGUG against OR2T6 | -0.244
UCUCGGAUCAUGAUGUUGU against PIK3CD | 0.452
AAUGUAAGGCCUUAAAUCG against MRPS27 | 0.696
UAUGUCUUUCAGACUGACC against RPTN | -1
UUUGGCAAGACUUAACUUG against SCGB1D2 | 0.678
UAGGUUGGAGAAUUGUUCC against T | -0.372
UAGGCGAUGAAGAGCGUGC against MC1R | 0.184
UAUGUGAUUCUGGUGCUUG against LEMD1 | 0.794
UUCAGUUCUAGAGGUCUGC against TMEM53 | -0.0791
UACGGUUCUUCCUGGUUGG against C1QA | 1.29
UUCGGUGUCAAUAACUGUG against BCAS3 | -1.77
UGCUAAAAUAGUCGCAUCC against LOC727919 | -0.265
UUACGUAAUCCAGGGAUCG against LANCL2 | -1.2
UAUCCGAUCACCACUCUCC against MYOM3 | -0.29
